Results: PubChem BioAssay (NCATS)
Several values for one entry are separate records, joined by “and”; a condition that tells them apart may be missing. Identical values can stand only once. Results filed as inconclusive are left out. A call without a number means that no potency is given here. Activity calls are given as the source filed them. Unless noted, the call rests on the fitted dose curve; in most records, active means well fitted curve in the direction sought with a large enough effect; inconclusive means small, poorly fitted or top-dose-only effect, or another doubt; inactive means no such curve, though single readings can be large; an effect the other way counts as inactive or inconclusive.

What was measured:
[1] = Cell Viability - Jurkat (AID 426;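 active means dose-dependent loss of cell ATP signal giving a full or clear fitted curve, ranked by lower potency value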;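 further: potency means the concentration at half of the fitted maximal effect; cells exposed to compound for 40 hours at 37 °C before ATP read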); conditions: qHTS
How it was run: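 Cytotoxicity taken as drop in cellular ATP (CellTiter-Glo luminescence, 20 min room temperature) after 40 hr, 37C treatment of 5000 Jurkat Clone E6-1 cells per well; concentration-response fitted with Hill equation for AC50.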

[2] = Cell Viability - Hek293 (AID 427;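 active means compounds whose dose-response curve shows a full or clear partial loss of cell viability, called from curve shape rather than a numeric limit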;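 further: potency means the concentration at half of the fitted maximal effect; cells exposed to compound for 40 hours at 37 °C before reading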); conditions: qHTS
How it was run: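 Luminescent ATP read-out (CellTiter-Glo, 20 min RT) after 40 hr compound exposure at 37 °C in complete medium. Signal normalized to DMSO (basal) and 100 uM tamoxifen (100% inhibition); concentration-response fitted with the standard Hill equation to give AC50.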

[3] = Cell Viability - SK-N-SH (AID 435; calls by dose curve;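 further: potency means the concentration at half of the fitted maximal effect; compound exposure lasted 40 h at 37 °C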); conditions: SK-N-SH neuroblastoma cell viability qHTS
How it was run: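 CellTiter-Glo ATP luminescence, 20 min RT read; cells pre-plated 5 hr, compound 40 hr at 37 °C, 1500 cells/well, complete medium. Normalized DMSO = 0, 100 uM tamoxifen = 100% inhibition; Hill-fit AC50.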

[4] = Cell Viability - SH-SY5Y (AID 544); conditions: SH-SY5Y neuroblastoma cell viability; viability change, negative = cytotoxic: at 92.2 µM (top of the series);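 further: cells exposed to compound for 40 hours; nearly all actives have a fitted effect of over 55% in size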
How it was run: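 Cytotoxicity measured via ATP-dependent luciferase luminescence (CellTiter-Glo) following 40 h, 37 °C exposure of 1500 SH-SY5Y cells per well. Concentration-response data were fitted with the standard Hill equation to give AC50.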

[5] = biological target: Cytochrome P450 3A4 (Homo sapiens) (UniProt P08684); experiment: qHTS Assay for Inhibitors and Substrates of Cytochrome P450 3A4 (AID 884); conditions: recombinant CYP3A4, Luciferin-PPXE luminescence; series mostly up to 57.1 µM; further: nearly all actives have a fitted effect of over 50% in size
Cytochrome P450 3A4 (Homo sapiens), sequence (P08684 whole entry, looked up): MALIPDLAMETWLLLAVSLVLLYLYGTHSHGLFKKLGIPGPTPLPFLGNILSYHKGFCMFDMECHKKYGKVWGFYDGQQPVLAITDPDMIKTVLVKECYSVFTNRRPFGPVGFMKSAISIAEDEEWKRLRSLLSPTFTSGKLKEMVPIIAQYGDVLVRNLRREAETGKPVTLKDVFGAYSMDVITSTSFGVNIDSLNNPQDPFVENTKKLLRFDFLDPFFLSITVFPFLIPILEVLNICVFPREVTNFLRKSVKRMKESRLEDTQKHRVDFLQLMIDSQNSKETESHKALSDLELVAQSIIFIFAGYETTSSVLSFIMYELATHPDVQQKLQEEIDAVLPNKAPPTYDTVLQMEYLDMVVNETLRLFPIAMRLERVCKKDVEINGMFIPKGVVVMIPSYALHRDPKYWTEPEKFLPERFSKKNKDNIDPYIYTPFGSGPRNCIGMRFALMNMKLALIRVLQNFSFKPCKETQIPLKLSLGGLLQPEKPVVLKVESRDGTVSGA
How it was run: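 Luminescent readout of luciferin produced by CYP3A4 (20 nM) dealkylation of Luciferin-PPXE, 25 uM (its KM). NADPH-driven reaction ran 60 min at RT after 10 min compound preincubation; data scaled to 57 uM ketoconazole as 100% inhibition.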

[6] = Cell Viability - LYMP2-015 (AID 971); conditions: LYMP2-015 lymphoblastoid cell viability; series mostly up to 92.2 µM; further: nearly all actives have a fitted effect of over 55% in size
How it was run: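 Cytotoxicity readout: decrease in intracellular ATP (CellTiter-Glo luminescence) in 2500 LYMP2-015 lymphoblastoid cells/well after 24 h compound exposure at 37 C. Concentration-response data fitted with the standard Hill equation to give AC50.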

[7] = Cell Viability - LYMP2-010 (AID 981); conditions: LYMP2-010 lymphoblastoid cell viability, qHTS; series mostly up to 92.2 µM;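 further: cells exposed to compound for 24 hours at 37 °C; nearly all actives have a fitted effect of over 55% in size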
How it was run: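 CellTiter-Glo ATP luminescence measured cytotoxicity after 24 h compound exposure at 37 C. LYMP2-010 cells were seeded at 2500/well, with tetraoctylammonium bromide as control; concentration-response curves gave AC50 values by the Hill equation.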

[8] = biological target: Glucocorticoid receptor (Homo sapiens) (UniProt P04150); experiment: qHTS assay for small molecule agonists of glucocorticoid receptor signaling (AID 588532; active means well fitted curve in the direction sought with a large enough effect in the signal ratio, with a control signal flat; the % refers to the signal ratio); conditions: HeLa MMTV-bla, beta-lactamase ratio, agonist, 18 h; stronger effect = higher value; percent of dexamethasone control, DMSO zero
Glucocorticoid receptor (Homo sapiens), sequence (P04150 whole entry, looked up): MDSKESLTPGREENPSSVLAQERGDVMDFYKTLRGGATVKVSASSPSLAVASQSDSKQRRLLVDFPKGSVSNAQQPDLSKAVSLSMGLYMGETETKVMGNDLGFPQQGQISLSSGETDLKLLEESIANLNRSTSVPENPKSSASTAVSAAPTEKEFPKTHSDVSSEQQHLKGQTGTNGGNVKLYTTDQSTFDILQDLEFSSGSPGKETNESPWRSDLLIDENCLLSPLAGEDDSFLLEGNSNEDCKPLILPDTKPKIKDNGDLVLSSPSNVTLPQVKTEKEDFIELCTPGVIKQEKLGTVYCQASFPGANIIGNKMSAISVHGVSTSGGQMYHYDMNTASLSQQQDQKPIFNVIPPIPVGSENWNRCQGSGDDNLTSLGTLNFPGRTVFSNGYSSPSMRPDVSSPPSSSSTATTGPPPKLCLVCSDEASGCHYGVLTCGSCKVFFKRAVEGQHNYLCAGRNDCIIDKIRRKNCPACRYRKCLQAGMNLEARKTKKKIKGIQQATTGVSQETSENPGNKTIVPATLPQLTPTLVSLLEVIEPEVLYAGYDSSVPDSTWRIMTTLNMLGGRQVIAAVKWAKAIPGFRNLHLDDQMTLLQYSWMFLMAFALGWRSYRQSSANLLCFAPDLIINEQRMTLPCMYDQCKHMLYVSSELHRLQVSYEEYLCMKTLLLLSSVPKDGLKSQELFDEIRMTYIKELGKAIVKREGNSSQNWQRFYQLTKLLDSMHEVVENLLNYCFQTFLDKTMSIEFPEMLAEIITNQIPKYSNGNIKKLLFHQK
How it was run: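 Stimulation of a glucocorticoid response element-driven beta-lactamase gene was measured in HeLa cells. Responses were scaled between DMSO basal and 0.1 uM dexamethasone, then fitted for half-maximal stimulation.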

[9] = biological target: Vitamin D3 receptor (Homo sapiens) (UniProt P11473); experiment: qHTS assay for small molecule agonists of vitamin D receptor signaling (AID 588543; calls by dose curve); conditions: HEK293T VDR-UAS-bla, beta-lactamase ratio, 16 h; series mostly up to 76.8 µM
Vitamin D3 receptor (Homo sapiens), sequence (P11473 whole entry, looked up): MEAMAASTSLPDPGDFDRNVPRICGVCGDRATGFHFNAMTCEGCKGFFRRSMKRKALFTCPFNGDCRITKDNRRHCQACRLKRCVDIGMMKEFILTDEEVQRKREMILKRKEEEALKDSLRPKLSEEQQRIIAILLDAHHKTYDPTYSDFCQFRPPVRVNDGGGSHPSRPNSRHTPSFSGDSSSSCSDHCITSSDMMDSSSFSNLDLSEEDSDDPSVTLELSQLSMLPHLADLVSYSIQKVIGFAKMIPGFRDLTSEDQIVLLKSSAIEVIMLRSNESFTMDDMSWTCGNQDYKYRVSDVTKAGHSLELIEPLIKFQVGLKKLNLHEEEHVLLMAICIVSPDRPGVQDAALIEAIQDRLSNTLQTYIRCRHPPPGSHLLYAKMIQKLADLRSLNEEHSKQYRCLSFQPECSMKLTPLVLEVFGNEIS
How it was run: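 β-lactamase reporter, VDR-UAS-bla HEK293T, agonist mode. Cells plated 5 h at 37 °C, compound titration 16 h at 37 °C, CCF4 dye 2 h RT, ratio 460/530 nm. Hill fit → EC50, efficacy vs 50 nM 1α,25-(OH)2D3.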

[10] = qHTS assay for small molecule agonists of retinoid X receptor alpha signaling (AID 588544); conditions: HEK293T RXRa-UAS-bla, beta-lactamase reporter, 18 h; 530 nm emission
[11] = biological target: Thyroid hormone receptor beta (Homo sapiens) (UniProt P10828); experiment: qHTS assay for small molecule agonists of thyroid hormone receptor beta signaling (AID 588545; calls by dose curve); conditions: TR-UAS-bla GripTite HEK 293, beta-lactamase ratio, agonist mode, 18 h; series mostly up to 76.7 µM
Thyroid hormone receptor beta (Homo sapiens), sequence (P10828 whole entry, looked up): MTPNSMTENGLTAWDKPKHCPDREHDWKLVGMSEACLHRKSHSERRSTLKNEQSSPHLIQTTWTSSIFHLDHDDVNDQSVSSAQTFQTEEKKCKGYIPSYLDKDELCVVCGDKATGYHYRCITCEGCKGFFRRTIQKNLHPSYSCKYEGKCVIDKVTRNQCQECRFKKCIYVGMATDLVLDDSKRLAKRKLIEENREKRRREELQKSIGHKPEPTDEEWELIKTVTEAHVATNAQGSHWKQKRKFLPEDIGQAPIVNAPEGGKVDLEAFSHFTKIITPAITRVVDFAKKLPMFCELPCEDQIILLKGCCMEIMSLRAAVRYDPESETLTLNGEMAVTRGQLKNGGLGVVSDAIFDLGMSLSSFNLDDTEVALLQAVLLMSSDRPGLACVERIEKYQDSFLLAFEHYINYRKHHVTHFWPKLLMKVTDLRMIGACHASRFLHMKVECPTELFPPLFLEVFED
How it was run: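 TR-UAS-bla-GripTite HEK 293 cells in medium with 2% charcoal/dextran FBS, 0.1 mM NEAA and 1 mM sodium pyruvate were treated with titrated compounds for 18 hrs at 37 C. Beta-lactamase reporter was read with CCF4 dye (ex 405, em 460/530 nm); EC50 from Hill fits.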

[12] = biological target: Voltage-gated inwardly rectifying potassium channel KCNH2 (Homo sapiens) (UniProt Q12809); experiment: qHTS Assay for Small Molecule Inhibitors of the Human hERG Channel Activity (AID 588834); conditions: U2OS BacMam hERG, FluxOR thallium flux fluorescence; series mostly up to 92.2 µM;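 further: top concentration of the series differs between compounds; lower thallium flux fluorescence means stronger hERG block; nearly all actives have a fitted effect of over 50% in size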
Voltage-gated inwardly rectifying potassium channel KCNH2 (Homo sapiens), sequence (Q12809 whole entry, looked up): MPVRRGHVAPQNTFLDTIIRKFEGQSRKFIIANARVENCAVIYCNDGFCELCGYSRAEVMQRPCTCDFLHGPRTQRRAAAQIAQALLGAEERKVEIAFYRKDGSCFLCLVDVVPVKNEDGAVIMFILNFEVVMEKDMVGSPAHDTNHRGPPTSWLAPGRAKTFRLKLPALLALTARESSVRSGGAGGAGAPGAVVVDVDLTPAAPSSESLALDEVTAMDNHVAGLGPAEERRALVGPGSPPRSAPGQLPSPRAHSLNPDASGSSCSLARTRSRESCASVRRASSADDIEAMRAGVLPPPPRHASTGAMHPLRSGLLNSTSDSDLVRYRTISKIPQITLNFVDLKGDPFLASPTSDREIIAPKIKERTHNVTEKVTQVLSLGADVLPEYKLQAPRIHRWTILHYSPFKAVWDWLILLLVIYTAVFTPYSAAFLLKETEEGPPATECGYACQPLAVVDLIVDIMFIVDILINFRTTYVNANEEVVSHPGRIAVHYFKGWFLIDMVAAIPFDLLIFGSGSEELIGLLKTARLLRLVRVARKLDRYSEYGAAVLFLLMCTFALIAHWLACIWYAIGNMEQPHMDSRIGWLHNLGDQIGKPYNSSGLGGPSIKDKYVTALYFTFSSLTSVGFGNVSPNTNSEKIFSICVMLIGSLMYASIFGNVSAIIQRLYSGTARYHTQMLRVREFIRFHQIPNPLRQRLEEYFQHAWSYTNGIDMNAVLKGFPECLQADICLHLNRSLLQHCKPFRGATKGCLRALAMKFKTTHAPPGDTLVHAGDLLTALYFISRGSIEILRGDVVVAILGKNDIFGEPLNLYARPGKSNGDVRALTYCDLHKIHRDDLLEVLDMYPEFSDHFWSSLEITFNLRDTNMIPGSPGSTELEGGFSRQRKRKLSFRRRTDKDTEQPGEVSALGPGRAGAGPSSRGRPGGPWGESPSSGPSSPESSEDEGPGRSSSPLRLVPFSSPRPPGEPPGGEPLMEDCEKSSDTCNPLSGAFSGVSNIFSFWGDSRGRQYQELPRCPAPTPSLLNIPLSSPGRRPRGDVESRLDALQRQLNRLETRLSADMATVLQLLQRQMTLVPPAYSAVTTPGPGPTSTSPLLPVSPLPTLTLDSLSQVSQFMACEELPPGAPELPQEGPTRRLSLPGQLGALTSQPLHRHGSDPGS
How it was run: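 Thallium-flux (FluxOR) read-out on FDSS: fluorescence read 10 s before and 2 min after stimulation buffer. hERG-BacMam-transduced U2OS cells, compound exposure about 10 min. AC50 by standard Hill equation.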

[13] = qHTS assay for small molecule activators of the p53 signaling pathway (AID 651743; active means well fitted activation curve with a large enough effect in the signal ratio, not every such curve was filed as active; the % refers to the signal ratio); conditions: HCT-116 p53RE-bla, beta-lactamase FRET ratio, 16 h; activation: stronger effect = higher value
How it was run: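 Agonist-mode quantitative HTS in HCT-116 cells carrying a p53-response-element beta-lactamase reporter; 16 h compound treatment at 37 C, then FRET substrate loading for 2 h at room temperature and fluorescence read.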

[14] = qHTS assay for small molecule activators of the nuclear factor-kappa B (NF-kB) signaling pathway (AID 651749; active means well fitted activation curve with a large enough effect in the signal ratio; the % refers to the signal ratio); conditions: NF-kB-bla ME-180 cells, beta-lactamase FRET ratio, 16 h; stronger effect = higher value
How it was run: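 Human ME-180 cervical cells with an NF-kB-bla construct; compounds added via 23 nL pin transfer, DMSO as vehicle; incubation 16 hr. Reporter activity measured by FRET disruption.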

[15] = qHTS assay for small molecule disruptors of the mitochondrial membrane potential - 1 hr assay (AID 651754; calls by dose curve; further: nearly all actives have a fitted effect of over 35% in size; further: potency means the concentration at half of the fitted maximal effect); conditions: series mostly up to 92.2 µM
How it was run: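 Mitochondrial potential in living HepG2 cells after 1 hr compound treatment at 37C was read with Mito-MPS dye added for a further 30 min. Red aggregate and green monomer fluorescence were measured; loss of potential leaves dye as cytoplasmic monomers.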

[16] = qHTS assay for small molecule agonists of the antioxidant response element (ARE) signaling pathway measured by Nrf2-dependant transcriptional activity (AID 720636; active means well fitted curve in the direction sought with a large enough effect in the repeat runs; an effect the other way counts as inactive or inconclusive); conditions: ARE-luc HepG2, Nrf2 luciferase reporter, 16 h; series mostly up to 92.4 µM
How it was run: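 Quantitative HTS format in HepG2 cells stably expressing an ARE-luciferase reporter; 16 hr compound treatment at 37 C, luciferase signal detected with ONE-Glo.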

[17] = qHTS assay for small molecule antagonists of the retinoid-related orphan receptor gamma (ROR-gamma) signaling pathway - cell viability counter screen (AID 720652; active means well fitted curve in the direction sought with a large enough effect in the repeat runs; an effect the other way counts as inactive or inconclusive;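 further: CHO reporter cells with doxycycline-induced ROR-gamma expression; compound exposure lasted 16 hr before ATP read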); conditions: RORgamma reporter cell line viability counter screen; series mostly up to 92.2 µM
How it was run: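 Cytotoxicity counter screen: intracellular ATP (CellTiter-Glo luminescence) measured in the doxycycline-induced CHO RORE-luciferase reporter line after 16 hr compound exposure at 37 C, 5% CO2.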

[18] = qHTS assay for small molecule activators of the human pregnane X receptor (PXR) signaling pathway (AID 720659; call rule not given here); conditions: DPX-2 HepG2 CYP3A4-luciferase, 24 h; series mostly up to 92.3 µM
[19] = biological target: Nuclear receptor ROR-gamma (Homo sapiens) (UniProt P51449); experiment: qHTS assay for small molecule antagonists of the retinoid-related orphan receptor gamma (ROR-gamma) signaling pathway (AID 651802); conditions: ROR-gamma antagonist cell reporter assay; series mostly up to 92.2 µM;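 further: CHO cells with doxycycline-induced ROR-gamma expression; luciferase reporter luminescence driven by ROR response element; nearly all actives have a fitted effect of over 60% in size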
Nuclear receptor ROR-gamma (Homo sapiens), sequence (P51449 whole entry, looked up): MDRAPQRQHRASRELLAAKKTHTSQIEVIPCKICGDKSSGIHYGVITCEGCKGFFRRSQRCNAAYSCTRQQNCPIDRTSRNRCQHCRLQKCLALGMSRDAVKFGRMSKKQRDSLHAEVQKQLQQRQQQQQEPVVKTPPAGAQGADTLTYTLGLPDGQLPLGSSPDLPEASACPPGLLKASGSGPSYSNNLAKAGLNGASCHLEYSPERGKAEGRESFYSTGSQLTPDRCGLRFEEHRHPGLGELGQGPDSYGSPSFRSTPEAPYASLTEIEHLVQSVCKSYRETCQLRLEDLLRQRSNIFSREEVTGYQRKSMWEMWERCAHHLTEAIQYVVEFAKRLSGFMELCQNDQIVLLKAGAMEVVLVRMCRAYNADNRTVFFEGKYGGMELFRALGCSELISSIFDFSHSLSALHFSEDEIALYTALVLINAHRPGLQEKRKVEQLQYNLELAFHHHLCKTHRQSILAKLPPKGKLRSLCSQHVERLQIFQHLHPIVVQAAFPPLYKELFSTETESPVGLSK
How it was run: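 Luminescence (One-Glo, 30 min RT) measured 16 h after compound addition and doxycycline induction at 37C. Reporter: RORE-luciferase under TET-inducible ROR-gamma in CHO cells.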

[20] = MultiTox-Fluor Cytotoxicity Assay - LYMP1-002 - Dead Cells (AID 960); conditions: LYMP1-002 lymphoblastoid cells, dead-cell protease fluorescence; series mostly up to 46.1 µM; further: nearly all actives have a fitted effect of over 60% in size
How it was run: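 Dead-cell fluorescence (Ex/Em 485/520) after 16 h compound exposure at 37 C of LYMP1-002 lymphoblastoid cells in complete medium; AC50 by Hill equation, with data scaled between DMSO and 15 uM tetraoctylammonium bromide.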

SMILES | Potency [1] | Potency [2] | Potency [3] | Potency [4] | Potency [5] | Potency [6] | Potency [7] | activation [8] | Potency [9] | max response [10] | Potency [11] | Potency [12] | activation [13] | activation [14] | Potency [15] | Potency [16] | Potency [17] | outcome [18] | Potency [19] | Potency [20]
CC(C)OCC1CO1 (stereo not drawn) | > 92 µM (inactive) | > 92 µM (inactive) | > 92 µM (inactive) | inactive | inactive | inactive | inactive | -3.64% (inactive) | inactive | -12.5% | inactive | inactive | 0.641% (inactive) | 0.599% (inactive) | inactive | inactive | inactive | inactive | – | –
Cc1ccc(N)cc1[N+](=O)[O-] | > 92 µM (inactive) | > 92 µM (inactive) | > 92 µM (inactive) | inactive | – | inactive | inactive | 0.881% (inactive) | inactive | 4.03% | inactive | inactive | -0.0251% (inactive) | 0.0603% (inactive) | inactive | inactive | inactive | inactive | inactive | –
Cc1ccc(C(=O)O)cc1[N+](=O)[O-] | > 92 µM (inactive) | > 92 µM (inactive) | > 92 µM (inactive) | inactive | inactive | inactive | inactive | – | inactive | 0.231% | – | inactive | – | -1.02% (inactive) | inactive | inactive | inactive | inactive | – | inactive
CCCCCCc1ccc(-c2ccc(C#N)cc2)cc1 | > 92 µM (inactive) | > 92 µM (inactive) | > 92 µM (inactive) | inactive | inactive | inactive | inactive | -6.81% (inactive) | – | -25.6% | inactive | – | 1.83% (inactive) | – | inactive | inactive | – | inactive | – | inactive
C=CC1CO1 (stereo not drawn) | > 92 µM (inactive) | > 92 µM (inactive) | > 92 µM (inactive) | inactive | inactive | inactive | inactive | -10.4% (inactive) | inactive | -16.9% | inactive | inactive | -3.74% (inactive) | 0.488% (inactive) | inactive | inactive | inactive | inactive | inactive | inactive
CCCCC(CC)COCCCN (stereo not drawn) | > 92 µM (inactive) | > 92 µM (inactive) | > 92 µM (inactive) | inactive | – | inactive | inactive | -4.42% (inactive) | – | 1.27% | inactive | inactive | -2.34% (inactive) | – | – | inactive | inactive | inactive | – | inactive
COc1ccc(C(=O)Nc2ccccc2)cc1[N+](=O)[O-] | > 92 µM (inactive) | > 92 µM (inactive) | > 92 µM (inactive) | – | – | inactive | inactive | -1.05% (inactive) | inactive | – | inactive | inactive | -6.78% (inactive) | 1.42% (inactive) | 33.5 µM (active) | – | inactive | – | inactive | –
CCNC(=S)NCC | > 92 µM (inactive) | > 92 µM (inactive) | > 92 µM (inactive) | inactive | – | inactive | inactive | – | inactive | -2.72% | – | inactive | -0.196% (inactive) | 0.201% (inactive) | inactive | inactive | inactive | inactive | inactive | inactive
Nc1cc(C(=O)O)c(O)c(S(=O)(=O)O)c1 | > 92 µM (inactive) | > 92 µM (inactive) | > 92 µM (inactive) | inactive | inactive | inactive | inactive | 1.03% (inactive) | inactive | 11.2% | inactive | inactive | -4.77% (inactive) | – | inactive | inactive | inactive | inactive | – | inactive
OCC(CO)(CBr)CBr | > 92 µM (inactive) | > 92 µM (inactive) | > 92 µM (inactive) | inactive | inactive | inactive | inactive | -3.06% (inactive) | – | 0.243% and -1.22% | inactive | inactive | – | -1.02% (inactive) and -1.55% (inactive) | inactive | inactive | inactive | inactive | inactive | inactive
O=[N+]([O-])c1ccc(F)cc1F | > 92 µM (inactive) | > 92 µM (inactive) | > 92 µM (inactive) | inactive | inactive | inactive | – | – | inactive | 0.464% | inactive | inactive | -3.21% (inactive) | 0.374% (inactive) | inactive | inactive | inactive | inactive | inactive | inactive
CC(=O)OC1CC(C)OC(C)O1 (stereo not drawn) | > 92 µM (inactive) | > 92 µM (inactive) | > 92 µM (inactive) | inactive | inactive | inactive | inactive | 0.225% (inactive) and -13.7% (inactive) | – | -9.84% and -8.03% | inactive | inactive | – | -0.185% (inactive) and -2.01% (inactive) | inactive | inactive | inactive | inactive | inactive | inactive
CC(=O)c1ccc(Cl)c(Cl)c1Cl | > 92 µM (inactive) | > 92 µM (inactive) | > 92 µM (inactive) | inactive | inactive | inactive | inactive | 1.81% (inactive) | inactive | -2.84% | – | inactive | -1.64% (inactive) | -0.287% (inactive) | inactive | inactive | inactive | inactive | – | inactive
